# Results from PMC5700166.
# Assays:
# Test in all cases: protein-binding microarray (PBM); PBM: ~300 nM protein, 6 mM HEPES pH 7.8, 80 mM KCl, 0.5 mM EDTA, 0.5 mM EGTA, 6% glycerol, 35 ng/ul poly-dIdC, 1% milk, 1 h, room temperature; Ap Aiptasia and Nv Nematostella (sea anemones) / Co Capsaspora / Aq Amphimedon (sponge) / Dm Drosophila / Hu human; RHD is the Rel homology domain; high values mean tight binding
# Details in all cases: dsDNA, one strand shown
# [1] = molecular target: T1, GST-Ap-NF-kB RHD (Exaiptasia pallida (Aiptasia), UniProt A0A913YAJ5 2-422)
# T1 sequence: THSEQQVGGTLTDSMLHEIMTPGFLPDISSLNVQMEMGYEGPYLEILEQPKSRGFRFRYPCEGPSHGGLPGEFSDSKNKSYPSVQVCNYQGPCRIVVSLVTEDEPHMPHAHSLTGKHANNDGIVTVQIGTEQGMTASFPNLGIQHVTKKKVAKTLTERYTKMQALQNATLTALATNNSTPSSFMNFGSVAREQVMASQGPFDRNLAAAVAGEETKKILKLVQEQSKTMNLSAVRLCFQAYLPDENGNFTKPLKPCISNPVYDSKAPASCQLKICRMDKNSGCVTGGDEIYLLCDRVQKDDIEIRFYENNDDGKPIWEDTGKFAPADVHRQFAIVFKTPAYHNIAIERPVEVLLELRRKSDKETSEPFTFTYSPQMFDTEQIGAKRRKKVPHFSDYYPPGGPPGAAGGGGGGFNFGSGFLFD
# [2] = molecular target: T2, GST-Nv-NF-kB (Cys allele) (Nematostella vectensis, UniProt E5G601 2-411)
# T2 sequence: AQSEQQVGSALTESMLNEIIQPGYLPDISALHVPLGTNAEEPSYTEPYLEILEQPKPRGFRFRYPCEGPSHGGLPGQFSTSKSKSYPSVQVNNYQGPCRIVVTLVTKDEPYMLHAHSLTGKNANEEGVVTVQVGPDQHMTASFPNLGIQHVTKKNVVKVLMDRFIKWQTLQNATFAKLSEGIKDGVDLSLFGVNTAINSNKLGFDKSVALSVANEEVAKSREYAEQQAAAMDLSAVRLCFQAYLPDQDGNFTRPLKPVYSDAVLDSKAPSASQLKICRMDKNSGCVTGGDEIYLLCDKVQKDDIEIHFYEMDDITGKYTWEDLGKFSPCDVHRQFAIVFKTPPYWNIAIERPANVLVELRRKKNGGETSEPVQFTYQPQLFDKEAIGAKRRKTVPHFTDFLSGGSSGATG
# [3] = molecular target: T3, GST-Co-NF-kB (Capsaspora owczarzaki, UniProt F1ARL5 200-546)
# T3 sequence: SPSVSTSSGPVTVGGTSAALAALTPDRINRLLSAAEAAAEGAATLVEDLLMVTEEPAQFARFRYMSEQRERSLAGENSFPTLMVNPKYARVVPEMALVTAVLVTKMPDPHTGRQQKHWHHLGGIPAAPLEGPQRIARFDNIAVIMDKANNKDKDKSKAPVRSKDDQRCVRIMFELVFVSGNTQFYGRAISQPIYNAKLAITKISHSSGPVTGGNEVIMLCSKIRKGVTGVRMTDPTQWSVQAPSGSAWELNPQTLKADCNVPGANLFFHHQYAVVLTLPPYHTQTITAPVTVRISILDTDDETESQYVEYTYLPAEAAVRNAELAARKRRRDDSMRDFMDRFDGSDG
# [4] = molecular target: T4, GST-Dm-Relish (Drosophila melanogaster, UniProt Q94527 99-473)
# T4 sequence: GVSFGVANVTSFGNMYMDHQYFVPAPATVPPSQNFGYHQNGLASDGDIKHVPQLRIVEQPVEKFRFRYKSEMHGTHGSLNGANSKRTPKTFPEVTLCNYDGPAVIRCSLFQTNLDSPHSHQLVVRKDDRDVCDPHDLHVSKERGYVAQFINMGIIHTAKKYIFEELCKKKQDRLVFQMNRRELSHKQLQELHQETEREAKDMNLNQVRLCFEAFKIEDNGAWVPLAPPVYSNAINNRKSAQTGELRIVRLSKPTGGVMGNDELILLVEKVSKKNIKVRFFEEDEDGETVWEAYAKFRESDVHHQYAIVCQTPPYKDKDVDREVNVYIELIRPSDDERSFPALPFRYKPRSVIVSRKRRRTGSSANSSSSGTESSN
# [5] = molecular target: T5, GST-Aq-NF-kB (Amphimedon queenslandica, UniProt A9Y5G7 2-389)
# T5 sequence: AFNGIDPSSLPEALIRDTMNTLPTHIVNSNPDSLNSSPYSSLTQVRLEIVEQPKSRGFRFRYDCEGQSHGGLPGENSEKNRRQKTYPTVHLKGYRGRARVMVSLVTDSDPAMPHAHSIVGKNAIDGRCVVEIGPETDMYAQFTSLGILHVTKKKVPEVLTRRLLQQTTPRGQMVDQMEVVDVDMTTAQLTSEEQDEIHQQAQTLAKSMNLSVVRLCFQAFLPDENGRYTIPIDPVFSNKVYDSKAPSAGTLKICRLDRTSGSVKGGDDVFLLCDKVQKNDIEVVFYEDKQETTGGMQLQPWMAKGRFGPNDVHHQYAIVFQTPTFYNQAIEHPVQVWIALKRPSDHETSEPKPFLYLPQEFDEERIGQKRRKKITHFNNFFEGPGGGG
Sequence,binding signal [1] [z-score],binding signal [2] [z-score],binding signal [3] [z-score],binding signal [4] [z-score],binding signal [5] [z-score]
CCGATTAACATCAAGTACTTCCCTGATGTTAATCGGGTCTTGATTCGCTTGACGCTGCTG,2.1,2.22,2.13,8.12,3.13
CCGATTAACATCAGGGAATTAACTGATGTTAATCGGGTCTTGATTCGCTTGACGCTGCTG,2.83,4.33,2.63,4.07,5.19
CCGATTAACATCAGAAAATCCCATGATGTTAATCGGGTCTTGATTCGCTTGACGCTGCTG,4.49,4.29,1.54,7.07,4.36
CCGATTAACATCAGGGGGTGAAATGATGTTAATCGGGTCTTGATTCGCTTGACGCTGCTG,3.26,3.42,6.99,3.46,3.93
CCGATTAACATCAAGAATTCCCGTGATGTTAATCGGGTCTTGATTCGCTTGACGCTGCTG,4.85,6.36,4.23,4.9,5.46
CCGATTAACATCAATCACCCCCATGATGTTAATCGGGTCTTGATTCGCTTGACGCTGCTG,4.03,2.63,4.35,1.86,3.32
CCGATTAACATCAGGGGGTACACTGATGTTAATCGGGTCTTGATTCGCTTGACGCTGCTG,4.19,2.66,4.33,3.21,3.31
CCGATTAACATCAAATATTCCCATGATGTTAATCGGGTCTTGATTCGCTTGACGCTGCTG,4.02,4.31,3.51,2.7,3.63
CCGATTAACATCAAAAAATGCCCTGATGTTAATCGGGTCTTGATTCGCTTGACGCTGCTG,2.08,3.03,1,3.67,4.05
CCGATTAACATCAAGTATTCCCATGATGTTAATCGGGTCTTGATTCGCTTGACGCTGCTG,2.44,2.26,3.57,2,1.85
